Screening data from PubChem.
LASV entry inh: qHTS for Inhibitors of binding or entry into cells for Lassa Virus; Lassa virus pseudotype entry inhibition, cell reporter; Potency, µM (series often up to 37.9 µM), inactives show at the top dose activity change, negative = inhibition, hits mostly inhibitors; 300,000 tested, 1.2% active; AID 540256, 2011; calls by dose curve; tested in HEK293 cells; further: nearly all actives have a fitted effect of over 50% in size
AmpC no deterg: qHTS Inhibitors of AmpC Beta-Lactamase (assay without detergent); AmpC nitrocefin hydrolysis, absorbance 480 nm, 0.0001% Triton; Potency, µM (titrated, usually from 57.1 µM), for inactives: at the highest dose activity change, negative = inhibition, actives largely listed as inhibitors; AID 485341, 2010; 330,000 tested, 0.52% active; P00811;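 further: plate controls were no compound for no effect and no enzyme for full effect; nearly all actives have a fitted effect of over 20% in size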
Target sequence (P00811 whole entry, looked up): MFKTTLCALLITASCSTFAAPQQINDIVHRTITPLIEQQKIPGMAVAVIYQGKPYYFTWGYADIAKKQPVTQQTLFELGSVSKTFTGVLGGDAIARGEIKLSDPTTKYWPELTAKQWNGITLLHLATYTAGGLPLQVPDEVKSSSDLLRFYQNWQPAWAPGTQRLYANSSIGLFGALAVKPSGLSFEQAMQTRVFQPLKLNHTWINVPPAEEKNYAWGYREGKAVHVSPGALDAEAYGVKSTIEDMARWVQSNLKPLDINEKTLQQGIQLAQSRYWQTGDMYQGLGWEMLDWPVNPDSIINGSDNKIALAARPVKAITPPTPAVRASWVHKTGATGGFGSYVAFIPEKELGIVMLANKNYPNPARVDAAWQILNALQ
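20 mM phosphate pH 7.0 + 0.01% (detergent screen) or 0.0001% Triton X-100; 5.3 nM AmpC reagent; cpd preinc 15 min RT; nitrocefin (800 uM stock) to start; A480 q20 s × 4 min; Activity was normalised to no-enzyme and no-compound control wells.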
AmpC detergent: qHTS Inhibitors of AmpC Beta-Lactamase (assay with detergent). 370,000 tested, 0.041% active. Potency, µM (top dose mostly 114 µM), without a hit: top-dose activity change, negative = inhibition, usual class: inhibitors. AmpC hydrolysis of nitrocefin, absorbance 480 nm, 0.01% Triton. P00811;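 further: 0% = no-compound wells and -100% = no-enzyme wells; nearly all actives have a fitted effect of over 25% in size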
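AmpC (5.3 nM in the dispensed reagent) in 20 mM phosphate pH 7.0 with 0.01% (detergent screen) or 0.0001% Triton X-100 was preincubated with compounds for 15 min at room temperature. Nitrocefin was then added from an 800 uM solution, and hydrolysis was followed at 480 nm.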
AMA1-RON2 inh: qHTS for Inhibitors of AMA1-RON; Towards Development of Antimalarial Drug Lead: Primary Screen; AlphaScreen AMA1-biotinylated RON2 peptide binding; Potency, µM (highest dose often 58.2 µM), inactives show at the highest dose activity change, negative = inhibition, actives largely listed as inhibitors; 360,000 tested, 0.2% active; AID 720542, 2013;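 further: 0% = vehicle wells and -100% = peptide control; nearly all actives have a fitted effect of over 45% in size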
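AMA1 (3D7) with his tag at 25 nM final met compounds first, then biotinylated RON2 peptide at 25 nM; detection used donor plus acceptor beads, 10 µg/mL apiece, read by AlphaScreen after 30 min at room temperature.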
Marburg entry inh: qHTS for inhibitors of binding or entry into cells for Marburg Virus; Potency, µM (doses to about 37.8 µM), for the others: at the highest dose activity change, negative = inhibition, usual class: inhibitors; Marburg virus pseudotyped entry inhibition, cell reporter; AID 540276, 2011; 300,000 tested, 1.8% active; calls by dose curve; tested in HEK293 cells
Active calls of the source: *; ? = inconclusive; . = not tested or not shown; [ ] = dose if it differs, or a comment. Hits are enriched below; roughly 2.3% of the tested compounds scored in any of these assays. Unless noted, the call rests on the fitted dose curve; in most records, active means well fitted curve in the direction sought with a large enough effect; inconclusive means small, poorly fitted or top-dose-only effect, or another doubt; inactive means no such curve, though single readings can be large; an effect the other way counts as inactive or inconclusive. Unless noted, on the % scale 0 is the no-effect control and ±100 the full control effect; potency means the concentration at half of the fitted maximal effect.

SMILES	LASV entry inh	AmpC no deterg	AmpC detergent	AMA1-RON2 inh	Marburg entry inh
CCN(CC)c1ccc2c(c1)OC(N)=C(C#N)C2c1cccnc1 (configuration not stated)	?	-29%	-12%	-11%	?
Cc1nn(C)c(C)c1NC(=O)CCl	11µM*	31%	-3%	7%	3%[46.1 µM]
O=C(CSc1nc2ccccc2n1CCc1ccccc1)c1ccc(O)c(O)c1	-13%	16µM*	2%	-17%	1%
O=c1c2ccccc2cnn1-c1ccc2ccccc2c1	10µM*	-23%	-6%	8%	?
CCN(Cc1ccccc1)S(=O)(=O)c1ccc(C(=O)N(CCCN(C)C)c2nc3cc4c(cc3s2)OCO4)cc1	?	158%	-8%	-22%	?
C/C(=N\NC(=O)c1cc(-c2cccs2)nc2ccccc12)c1ccccn1	6.5µM*	-17%	2%	-32%	4.6µM*
C[C@@H]1O[C@@H](O[C@H]2C[C@@H](O)[C@]3(CO)[C@@H]4C(CC[C@]3(O)C2)[C@@]2(O)CC[C@H](C3COC(=O)C3)[C@@]2(C)C[C@H]4O)[C@H](O)[C@H](O)[C@H]1O (some centres not stated)	.	-48%	-13%	11%	0.82µM*
Cc1cc(C)n(C[C@@H]2CC(=O)N(c3ccc(F)c(Cl)c3)C2=O)n1	.	.	.	.	3%
CN(C)S(=O)(=O)c1cc(NC(=O)CN2CCN(c3ccccc3O)CC2)ccc1Cl	0.56µM*	43%	?	-2%	-1%
CC1CCC(NC(=O)C2c3ccccc3C(=O)N2Cc2cccs2)CC1 (configuration not stated)	3.5µM*	-38%	0%	8%	-14%
COc1ccc(NC(=O)N2CCN(c3cc(-c4noc(C)n4)ccc3C)CC2)c(OC)c1	-2%[46.1 µM]	.	5%	.	.
Cc1nnsc1C(=O)NC1CCCc2c1cnn2-c1ccc(C(C)(C)C)cc1 (configuration not stated)	.	66%	-5%	-12%	.
Cc1ccc(C(=O)NCCc2cccs2)cc1	?	-5%	5%	3%	1.8µM*
Oc1ccc(/C=N/N(Cc2ccccc2)c2ccccc2)c(O)c1O	?	18µM*	-3%	3%	12%[46.1 µM]
CCC1CSC(=Nc2ccc(C)cc2)N1C(=O)CN1C(=O)NC2(CCCC2)C1=O (configuration not stated)	10µM*	151%	-1%	3%	?
O=C(NCc1ccco1)c1ccc2c(c1)N(Cc1c(F)cccc1Cl)C(=O)c1ccccc1S2	?	.	-1%	.	?
O=C(NCCc1ccc(Cl)cc1)c1ccc2c(c1)N(Cc1c(F)cccc1Cl)C(=O)CS2	-2%[46.1 µM]	.	8%	.	-12%[46.1 µM]
OC1(c2ccc(OC(F)F)cc2)CSC(=Nc2cccnc2)N1C1CC1 (configuration not stated)	?	51%	-12%	-24%	3.5µM*
Cc1cc2c(cc(C(=O)OCC(=O)NCc3cccs3)n2C(C)C)o1	9.2µM*	-17%	2%	-19%	?
COc1ccc(-c2[nH]c(-c3ccc4c(c3)OCO4)nc2-c2ccccc2)cc1	?	-36%	5%	?	-87%
Cn1c(NCc2c(O)ccc3ccccc23)nc2ccccc21	11%	-45%	4%	-14%	21µM*
CN(Cc1c(C(=O)N/N=C/c2cccc(Cl)c2)nnn1-c1nonc1N)c1ccccc1	.	14µM*	5%	-11%	.
CCCSc1ncc(Cl)c(C(=O)Nc2sc3c(c2C(=O)NCC)CCCC3)n1	-1%[46.1 µM]	.	-2%	.	?
Cc1ccc(CSCC(=O)N/N=C/c2ccc(OCC(=O)Nc3ccc(C)cc3)cc2)cc1	?	-29%	?	-12%	-12%
CCc1nc(N)nc(N)c1-c1ccc(N(C)Cc2ccccc2)c([N+](=O)[O-])c1	?	.	.	-1%	0.89µM*
SMILES	LASV entry inh	AmpC no deterg	AmpC detergent	AMA1-RON2 inh	Marburg entry inh
COCCNC(=O)c1nn(-c2ccc(C)cc2)c(=O)n(C)c1=O	?	.	-10%	.	.
COc1cccc(-c2nnc(NC(=O)c3ccc4ncsc4c3)o2)c1	1%	-12%	-1%	58%[2.32 µM]	10µM*
CN(C)c1nc(-c2ccccn2)nnc1-c1ccccc1	?	-12%	-2%	9%	?
CC1=C[C@@H](COCc2ccccc2)O[C@@]2(C1)C(=O)N(Cc1ccccc1C(F)(F)F)c1ccccc12	.	.	.	.	5%[14.2 µM]
CC(C)CCNC(=O)c1cn(C)c2ccc(S(=O)(=O)N3CCOCC3)cc2c1=O	18%[46.1 µM]	.	4%	.	26%[46.1 µM]
Cc1coc2c1C(=O)C(=O)c1c-2ccc2c(C)cccc12	.	-59%	-1%	?	.
O=C(Nc1ccc(-c2cn3ccsc3n2)cc1)C1COc2ccccc2O1 (configuration not stated)	-24%	16µM*	?	-7%	?
COc1ccc(/C=N/NC(=O)c2ccc(N)cc2)cc1Cn1cc([N+](=O)[O-])cn1	?	?	-1%	-7%	7.9µM*
CCCCCC(=O)N1C[C@@H](O)[C@H](n2cc(-c3ccc(F)cc3)nn2)C[C@H]1c1ccc(OC)cc1	11%[46.1 µM]	.	.	.	.
COC1=C[C@H](C(=O)NCCOC(C)=O)[C@H](C)[C@@H](c2ccccc2)CC1=O	.	.	.	.	-39%[14.2 µM]
O=C(c1cc(-c2ccc(O)cc2)on1)N1CCCC1	?	-16%	9%	-4%	11µM*
COc1ccc(OC)c2c1sc(=NC(=O)c1cccc(N3C(=O)CCC3=O)c1)n2C	.	40µM*	?	3%	6%
CCOc1ccccc1CNc1ncnc2c1nc1n2CCCC1	?	.	-6%	.	.
CS/C(Nc1cc(Cl)ccc1Cl)=C(/C#N)C(=O)c1ccco1	5µM*	-38%	-3%	-6%	?
C=CCn1cc(C(=O)NCCCOCC)c(=O)c2cc(S(=O)(=O)N(CC)CC)ccc21	6.5µM*	103%	3%	-4%	-4%
CCc1c(C)sc2c1CCN(Cc1ccccc1F)C2c1ccccc1 (configuration not stated)	?	.	-4%	.	.
O=C(Nc1ccc(N2CCCCC2)cc1)c1ccc(F)cc1	?	-41%	?	-12%	11µM*
O=C(COc1ccc2c(c1)CCC2)Nc1ccccn1	11µM*	-17%	0%	7%	?
Cc1cc(C)nc(NC(=NCCc2c[nH]c3ccccc23)NC(=O)Nc2ccc(Cl)c(Cl)c2)n1	-22%	-28%	?	-8%	?
COC(=O)CC=C[C@@H](C)[C@@H](C=NO[C@H](C)c1cn([C@@H]2COC[C@@H]2O)nn1)N[S+](=O)([O-])c1ccc(C)cc1	.	.	.	.	10%[14.2 µM]
OCCNCc1c(OCc2ccc(Cl)cc2)ccc2ccccc12	?	37%	0%	-9%	5.6µM*
